Source: PubChem BioAssay

Experiments:
[1] = inhibitors of PAF-induced NFkB signaling in CF airway cells, dose response, cell-based, uHTS hits, panel, cytotoxicity readout (AID 624344); settings: CF bronchial epithelial cells, PAF-induced NFkB reporter inhibition, with PAF, run 1; at 79 µM (top of the series) unless noted
[2] = as above; settings: CF bronchial epithelial cells, PAF-induced NFkB reporter inhibition, with PAF, run 2; at 79 µM (top of the series) unless noted

Row | Structure (SMILES) | inhibition [1] | inhibition [2]
1 | CCC(Oc1ccccc1)C(=O)Nc1ncc([N+](=O)[O-])s1 (stereo not given) | 112% | 98.9%
2 | COC(=O)c1ccc(-c2ccc(OC)c([C@H]3[C@H]4C=CC[C@@H](C)[C@@H]4C(=O)N3Cc3ccccc3)c2)cc1 | 111% | 80%
3 | O=C1OC(c2ccccc2)(c2cc(Br)ccc2O)c2ccccc21 (stereo not given) | 105% | 116%
4 | CC1C(c2ccccc2)OCCN1C(=S)Nc1ccc(S(=O)(=O)N2CCCCC2)cc1 (stereo not given) | 100% | 106%
5 | COc1ccc(-c2[nH]ncc2-c2ccc3c(c2)OCCO3)c(O)c1 | 107% | 114%
6 | CS(=O)(=O)Nc1ccc(-c2cnc3cccnn23)cc1 | 95.8% | 102%
7 | COc1ccc(CNc2nn3c(-c4cccc(C(=O)N(C)C)c4)cnc3s2)cc1 | 113% | 104%
8 | O=c1cc(-c2ccccc2Cl)oc2cc(O)cc(O)c12 | 85.2% | 93.7%
9 | CC(C)C[C@H](CO)Nc1nc(Nc2cccc(Cl)c2)c2ncn(C(C)C)c2n1 | 112% | 100%
10 | Cc1ccsc1CN(C)c1ncnc2ccc(-c3ccoc3)cc12 | 91.6% | 93.8%
11 | C=C1C(=O)O[C@@]23[C@H]1CC[C@@H](C)[C@@H]2CC[C@@]1(C)O[C@@H]31 | 113% | 105%
12 | COc1ccc(-c2cc(=O)oc3cc(O)ccc23)cc1 | 105% | 103%
13 | O=C1N(c2ccccc2C(F)(F)F)O[C@@]1(c1ccccc1)C1CCCCC1 | 99.3% | 105%
14 | CC(=O)OC1CCC2(C)C(CCC3C4CC=C(C(C)=O)C4(C)OC(=O)CC32)C1 (stereo not given) | 99.2% | 104%
15 | Oc1ccc(Br)cc1-c1nc2cnccn2c1NC1CCCC1 | 101% | 97.8%
